Source: the supplement of paper PMC6555819

system: VDR:RXRa (NR concentration 270 nM, RXRa partner concentration 90 nM); test: PBM binding z-score (relative to random genomic background probes); higher = stronger binding; sequences stand for … in GC…GCGATTGACAGCGTAGAATGAAGG
Protocol: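 Protein-binding microarray (Agilent 4x180K custom design, double-stranded 60-nt probes: 5' GC cap, 34-nt variable region, 24-nt constant primer region; full probe sequence given). Purified or IVT nuclear receptor:RXRα heterodimers (3:1 NR:RXRα, mostly 270:90 nM) or homodimers were incubated for 1 h in PBS with 2% milk and no ligand, then detected with Alexa488 antibodies. Fluorescence from o1-orientation probes (~5 replicates averaged) was converted to z-scores against 500 random hg19 background probes. Variable regions are seed direct-repeat (DR0–DR5) sites, all their single-nucleotide variants and half-site ablations.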

Sequence | PBM binding z-score
TATTCAGGGTCAAAGGCCAGAGTACGAATGTCGA | 5.12
AGTCAAAGGTCATCTAGGTAACGTAAGATATGCT | 6.04
TCTAGTTGGTCAAAGGTCACGCACTCGAAATGCG | 6.05
CTATGTAGGTTACGGGGGTCATTCAGTTTGAAAG | 7.72
GATACAGGGTCGGCTAGAGGCCAGAGTATGGAAA | 0.547
CGCACTAGGTCATCCAGGACAGTGAATACATTGA | 4.38
AGTCAAAGTTTATCTAGGTAACGTAAGATATGCT | 0.584
CGAACTAGGTCATTGACAGGACAGTGGATAGTAA | 2.15
AGAATGAGGTTACTAAAGATCAGGGAAACGCTTG | 0.79
CGTCAAAGTCCAAGGTAACGTAACAGAAAGCAGC | -0.137
CTATGTAGGTTAGGGGGGTCATTCAGTTTGAAAG | 7.68
CGAACAAGGTCATTGACAGGACAGTGAATAGTAA | 4.88
AGAATGAGGTTACCAAAGGTCAGGGAAACGCTTG | 5.67
ATATGTAGGATAGCTGGGGTCATTCAGACTAGGC | 4.86
CCTTACGGGTCCCTCCAGGTTATAGCATCGGAGT | 0.0642
ATCAAAAGGTCGAGGTGAGTATAGAGAAAGGGAA | 3.29
CGAACTAGGTCAAGGGACAGTGAAAGGCGACGTA | 0.899
CCTACTGGGCCACTAAAGGTCATTGATTCAGTGA | 4.05
AGTCAAAGTGCATCTAGGTAACGTAAGATATGCT | 0.567
ATATGTAGGTTAGCTGGGGTCATTCACACTAGGC | 6.32

Sequence | PBM binding z-score
TTACCAAGGTGAAAGGTCGTTGCTGCACGCCTTG | 3.19
CCTACTGGACCAAGGTCATTGATCAGTCAAAGCA | 3.44
ACGCGGAGGACAAAGGTCAGAGCTACGCCAGTGA | 3.14
CGTCCAAGGTCTAGGTCAGTGAAAGAGACTCGAA | 0.105
GGAACGAGGTCAAAGTTGATAGCATCTGTCGACG | 5.81
CCAACTAGGTCAAAGGACAGTGAAAGGCGACGTA | 1.45
TTACCAAGGTGAACGGTCGTTGATGCACGCCTTG | 0.0102
TATACAAGGTCAAAGGCCAGAGTACGAATGTCGA | 4.83
CACACTAGGTCACAGAGGTCAAAGTCCGTGCGTA | 8.14
ATCGAAAGGTCAAAGGTGAGTATACCCACCCGAA | 6.2
AGTCAAAGTTCAGGACGAGGTAACGTTAAGCACG | 2.97
CGTCCAAAGTCAAAGGTCAGTGAAGAGATGACGG | 3.16
CCGACTGGGGCAAGGTCACCATAACGCACAGCCA | 3.26
CCTACTGGGCCACGAAAGGCCATTGATTCAGTGA | -0.147
ATCGAAAGGTCTAAGGTGAGTATACCCACCCGAA | 0.393
GATACAGGGTCAAGGTCAGAGTACGCGTATTGAT | 5.53
CCTCGGAGGACAACAGGAGGTCATAGCTGCCAGA | 3.57
CGTCCAAGGTCAGCGGGTCAGTGAAAGCGACGTG | 4.57
GATATAGGGTCAGCTAGAGGCCAGAGTATGGAAA | 3.42
TACCCTAGGTCATTGGGCCAGTATAGTACGCATC | 2.73
